# Nrf2 inh: inhibitors of Nrf2 signaling. A549 ARE-Fluc reporter, luciferase luminescence, 18-24 h. Potency, µM (doses to about 46 µM), for the others: at the highest dose activity change, negative = inhibition, hits mostly inhibitors. 2.1% of 360,000 active. AID 504444; further: on the % scale 0 is the no-effect control and ±100 the full control effect; nearly all actives have a fitted effect of over 60% in size
#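 Cells were seeded and rested 2 h, then exposed to compounds for 18-24 h. CellTiter-Fluor was read first as a viability measure. BugLite was added 15 min before the final luminescent read of ARE-luciferase activity in A549 cells.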
# HepG2 tox: kills HepG2 cells in TGF-b inhibitor counter-screen; HepG2 CAGA-GFP viability, ATP luminescence, 18 h; Potency, µM (top dose mostly 46.1 µM), inactives show at the top dose activity change, negative = cytotoxicity, usual class: cytotoxic; 0.76% of 410,000 active
#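 CellTiter-Glo luminescence gave cytotoxicity after 18 hours at 37 degrees C. The cells were HepG2 CAGA-GFP in 1% FBS DMEM, stimulated with 500 pg/mL TGF-beta after compound addition. %Activity was normalised to no-cell wells (complete cell-killing) and DMSO (no toxicity), and curves were fitted and classified.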
# S2 tox: reduces viability in counter-screen for ATXN expression inhibitors | S2 cells (HEK-293 line with an ATXN2-luciferase reporter) viability, CellTiter-Fluor protease fluorescence, 24 h | Potency, µM (highest dose often 56.7 µM), hits mostly cytotoxic | 0.49% of 400,000 active | AID 651635; further: nearly all actives have a fitted effect of over 40% in size
# A549 viability: kills or reduces viability of A549 cells in Nrf2 counter-screen; 0.16% of 390,000 active; Potency, µM (top dose mostly 46 µM), inactives show at the highest dose activity change, negative = cytotoxicity, hits mostly inhibitors; A549 ARE-Fluc cells, CellTiter-Fluor viability, 18-24 h; further: on the % scale 0 is the no-effect control and ±100 the full control effect
#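 Cytotoxicity counterscreen: CellTiter-Fluor fluorescence was measured in A549 ARE_Fluc cells after 18-24 h of compound exposure in a concentration series. The subsequent BugLite luminescent read reports ARE-luciferase activity.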
# TGFb SMAD3 inh: blocks TGF-b signaling. HepG2 CAGA-GFP TGF-b/SMAD3 reporter, GFP fluorescence, 18 h; TGF-beta stimulated, 500 pg/mL final. Potency, µM (highest dose often 46.1 µM), without a hit: at the highest dose activity, negative = inhibition, hits mostly inhibitors. 1.2% of 410,000 active; further: on the % scale 0 is the no-effect control and ±100 the full control effect; nearly all actives have a fitted effect of over 65% in size
#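 Using HEPG2 CAGA-GFP reporter cells at 1000 cells/well, we pinned test compounds, stimulated with recombinant TGF-beta (500 pg/mL final) and measured total well GFP after 18 h.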
# ATXN2 expr inh: reduces ATXN2 reporter expression in HEK-293 cells; Potency, µM (top dose mostly 57 µM), inactives show top-dose activity change, negative = inhibition, actives largely listed as inhibitors; HEK-293 ATXN2-luciferase reporter, luminescence, 24 h; 0.72% of 360,000 active; AID 1745845; further: on the % scale 0 is the no-effect control and ±100 the full control effect; nearly all actives have a fitted effect of over 55% in size
#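 qHTS (up to 57 uM final) was run with 24 h compound exposure of reporter cells at 37 °C. Each well was multiplexed: SteadyGlo luminescence measured ATXN2-luciferase expression after a fluorogenic Gly-Phe-AFC viability readout (25 uM final).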
# Active calls of the source: *; i = inactive; ? = inconclusive; nt = no result given; [ ] = dose if it differs, or a comment. Most compounds without a hit are left out; they make up all but 3.8% or so of the library. The call rests on the fitted dose curve; in most records, active means well fitted curve in the direction sought with a large enough effect; inconclusive means small, poorly fitted or top-dose-only effect, or another doubt; inactive means no such curve, though single readings can be large; an effect the other way counts as inactive or inconclusive. Potency means the concentration at half of the fitted maximal effect.
SMILES,Nrf2 inh,HepG2 tox,S2 tox,A549 viability,TGFb SMAD3 inh,ATXN2 expr inh
Cc1ccc(/C=C/C(=O)c2c(C)cc(C)[nH]c2=O)cc1,nt,-47.7%,?,-11.1%,-3.8%,?
COc1ccc(C)c2sc(N(Cc3cccnc3)C(=O)CCc3ccccc3)nc12,nt,-3.3%,nt,-3.8%,-20.3%,nt
CC1CC(C)(C)CC2(C1)NC(=O)N(CC(=O)N1CCN(Cc3ccc(C#N)cc3)CC1)C2=O (centres undefined),1.84µM*,1.0%,i,-13.7%,0.0%,-10.6%
Oc1ccc(NCc2ccccc2OCc2ccccc2Cl)cc1,-2.1%,-57.9%,nt,-10.1%,nt,nt
O=C(NCC1OCCc2ccccc21)c1ccc(NC(=O)c2ccccc2Cl)cc1 (centres undefined),20.6µM*,14.8%,i,2.0%,14.5%,-15.8%
Cc1cccc(NC(=O)c2cc3c(=O)n(Cc4cccnc4)ccc3nc2C)c1,?,-1.9%,i,9.5%,-4.9%,4.0%
CCCc1cc(=O)oc2c3c(cc(OCC(=O)N[C@@H](C)C(=O)O)c12)OC(C)(C)CC3,9.1%,-19.1%,i,4.6%,-0.9%,-16.3%
CCN(CC)C(=O)C1=C(C)N(CCCN2CCCC2=O)C(=O)C(CC(=O)NCCCN(C)C)C1 (centres undefined),nt,6.4%,i,nt,17.7%,12.3%
O=C(NC(c1ccc(-c2ccccc2)cc1)c1cnccn1)C1CCN(Cc2ccc3c(c2)OCO3)CC1 (centres undefined),nt,-93.2%,31.6µM*,nt,?,?
Cc1cccc(C(=O)Nc2ccc3nc(SCC(=O)N4CCCC4)sc3c2)c1,18.4µM*,-33.6%,nt,-19.3%,0.0%,nt
OCCNCc1ccc(OCc2ccc(Cl)cc2Cl)cc1,4.6%,22.4µM*,?,-0.3%,?,?
COc1ccc(CC(=O)NC2CC(=O)N(c3cccc(F)c3)C2)cc1OC (centres undefined),nt,4.2%,nt,0.4%,-36.5%,nt
Oc1ccc2c(c1)oc1cc(O)ccc12,?,-4.7%,?,-5.9%[1.84 µM],2.0%,28.3%
Cc1cccc(S(=O)(=O)Nc2ccc(-c3nc4ccc(C)cc4s3)cc2)c1,?,-62.1%,i,17.3%,12.6µM*,85.3%
CCOC(=O)C1CCN(C(=O)CCNC(=O)c2cc(OC)c(OC)c(OC)c2)CC1,1.5%,-32.0%,i,13.0%,1.3%,9.0%
CC[C@@H](C(=O)[C@@H](C)[C@@H](O)[C@H](C)CCc1ccc(C)c(O)c1C(=O)O)[C@H]1O[C@](CC)([C@H]2CC[C@](O)(CC)[C@H](C)O2)C[C@@H]1C,5.17µM*,-100.6%,12.6µM*,6.51µM*,10µM*,20µM*
O=C(NCC1CCCO1)C(Cc1ccccc1)N1C(=O)C2C3C=CC(C4CC34)C2C1=O (centres undefined),3.4%,-3.1%,i,-4.5%,-0.3%,-28.4%
Cc1ccc(Oc2cc([N+](=O)[O-])cc3c2C(=O)Nc2ccccc2O3)cc1,14.6µM*,-30.0%,i,-8.0%,-22.4%,-12.1%
COc1ccc(-c2cc(NC=O)c3ncc(-c4cccc(C(=O)NCCN(C)C)c4)n3c2)cc1,nt,-25.0%,i,nt,?,?
COc1ccc(-c2cnnn2-c2ccc(NC(=O)c3c(F)cccc3F)cc2)cc1,nt,-4.8%,nt,14.9%,?,nt
COCCCNC(=S)NC(=O)c1ccc(C)cc1,?,-2.6%,i,10.6%,22.0%,42.9%
CCN(CC)S(=O)(=O)c1ccc2c(c1)N(CC(=O)Nc1cccnc1Cl)C(=O)CO2,-13.5%,-9.6%,i,-5.9%,-29.4%,-16.5%
COc1cc2cc(C(=O)N(C)Cc3ccccc3)[nH]c2cc1OC,5.4%,-0.4%,i,3.2%,-14.5%,2.1%
COc1ccc(OCCCC(=O)Nc2cc([N+](=O)[O-])ccc2C)cc1,?,-16.6%,i,-19.3%,-12.2%,-5.8%
COc1cc(OC)c(C2N(c3ccc(Cl)cc3)C(=O)C3CCCN32)cc1OC (centres undefined),1.8%,0.6%,i,1.2%,2.6%,-3.7%
SMILES,Nrf2 inh,HepG2 tox,S2 tox,A549 viability,TGFb SMAD3 inh,ATXN2 expr inh
O=[N+]([O-])c1cc(CN2CCN(c3ccccc3)CC2)c(O)c2ncccc12,2.59µM*,-26.6%,?,?,?,?
O=C1CN=C(Nc2cccc(C(F)(F)F)c2)N1C1CCCC1,14.6µM*,-12.1%,i,-26.6%,1.2%,-15.5%
CCOc1ccc(NC(=S)Nc2cc(OC)c(Cl)cc2OC)cc1,-13.9%,1.0%,i,-1.5%,?,-16.8%
COc1ccc(-c2nc(N)n(S(=O)(=O)c3ccc(C)cc3)n2)cc1,-7.8%,2.2%,i,2.0%,3.8%,8.0%
O=C(c1ccc(S(=O)(=O)Nc2ccccc2)cc1)N1CCCC(C(F)(F)F)C1 (centres undefined),25.9µM*,-4.3%,i,?,-2.4%,-14.3%
Cc1ccc2c(c1)c1ccc3c(c1n2C)C(=O)C=CC3=O,-27.5%,-36.6%,10µM*,?,?,10µM*
O=C(NCC1CCCO1)c1cccc(S(=O)(=O)Nc2ccccc2Cl)c1 (centres undefined),nt,3.3%,i,nt,-3.9%,nt
COc1ccccc1C(=O)Nc1nc2ccccc2[nH]1,?,2.82µM*,i,2.3%,-6.7%,0.316µM*
COC(=O)c1ccc2nc(C3CCCCC3)c(Cc3ccccc3C(F)(F)F)n2c1,nt,-104.8%,?,nt,22.4µM*,?
CCn1nc(C)c(NC(=O)/C=C/c2cnn(C)c2C)c1C,-17.8%,3.6%,i,-18.4%,-2.0%,1.0%
CCn1c2ccccc2c2nnc(SCCCn3c(=O)[nH]c4ccccc43)nc21,?,2.6%,20µM*,-0.2%[1.84 µM],-1.6%,?
CCc1nc2ccc(C(=O)NCc3ccc(N(C)C)cc3)cc2nc1CC,nt,1.6%,nt,-2.0%,14.5%,nt
CC[C@@]1(C(=O)OC)N[C@H](CN(C)C(=O)Nc2ccc(C(F)(F)F)cc2)[C@@H]2C(=O)N(Cc3ccccc3)C(=O)[C@@H]21,7.3%,-1.7%,i,0.0%,-6.8%,1.3%
O=C1NC(c2ccccc2Cl)=N/C1=C/c1ccco1,18.9%,17.8µM*,i,-2.6%,?,33.0%
COc1ccc(CCC(=O)Nc2ccc(Cn3ccnc3)cc2)cc1,3.3%,-4.4%,i,10.9%,-10.4%,1.9%
Cc1ccccc1OCCSc1nc2ccc(NC(=O)c3cccs3)cc2s1,?,-24.6%,i,-9.2%,-30.0%,?
